Compounds with a hit are over-represented: about 5% of the library has one in this group of screens.
CHT allo act: CHT positive allosteric modulators, primary screen, cell-based, membrane potential dye, choline EC20. High affinity choline transporter 1 (Homo sapiens), Q9GZV3. CHT-expressing cells; hits give high values; LV-AA mutant CHT in HEK293 cells. B-score at 10 µM. 0.49% of 310,000 active;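 active = initial fluorescence not abnormally high and integrated response B-score, plate-corrected, over 3 SD above library mean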
PREPL inhibitor: PREPL enzyme inhibitors, primary screen, biochemical, fluorescence polarization. AID 2751, 2010. inhibition, % at 5.96 µM. 0.68% of 320,000 active. Prolyl endopeptidase-like (Homo sapiens), Q4J6C6. recombinant PREPL, fluorescence polarization activity-based probe; in the data active = inhibition above about 43%;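 note: 0% = enzyme with DMSO and 100% = wells lacking enzyme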
Target sequence (Q4J6C6 whole entry, looked up): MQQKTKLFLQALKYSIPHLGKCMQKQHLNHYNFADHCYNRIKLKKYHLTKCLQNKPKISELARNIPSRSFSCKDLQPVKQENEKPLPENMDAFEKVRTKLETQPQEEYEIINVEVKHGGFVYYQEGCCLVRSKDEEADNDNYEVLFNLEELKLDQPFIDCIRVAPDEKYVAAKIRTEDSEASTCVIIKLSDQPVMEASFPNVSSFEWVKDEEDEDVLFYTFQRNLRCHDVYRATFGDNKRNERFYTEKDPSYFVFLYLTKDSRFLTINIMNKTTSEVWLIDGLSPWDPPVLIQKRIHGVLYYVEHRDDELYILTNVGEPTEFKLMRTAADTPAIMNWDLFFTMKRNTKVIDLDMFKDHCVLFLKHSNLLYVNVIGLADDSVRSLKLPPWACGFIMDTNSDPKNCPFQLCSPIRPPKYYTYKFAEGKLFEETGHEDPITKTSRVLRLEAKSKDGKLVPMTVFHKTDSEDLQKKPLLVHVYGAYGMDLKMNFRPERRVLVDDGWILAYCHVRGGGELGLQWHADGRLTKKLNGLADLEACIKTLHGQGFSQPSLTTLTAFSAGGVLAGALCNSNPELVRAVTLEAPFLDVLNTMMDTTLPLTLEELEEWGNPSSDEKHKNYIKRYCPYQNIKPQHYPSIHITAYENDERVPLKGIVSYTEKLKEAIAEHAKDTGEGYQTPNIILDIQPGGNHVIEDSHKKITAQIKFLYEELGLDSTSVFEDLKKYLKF
AI-2 QS mod: Vibrio harveyi AI-2 quorum sensing modulators, primary screen, JMH597 strain, luminescence/OD600 ratio. Vibrio harveyi JMH597 AI-2 luminescence/OD600 ratio, 9 h; hits give low values; strain lacks LuxN and CqsS sensors; 0 = neutral-control median. activity change, % at 7.5 µM. 0.4% of 300,000 active; in the data active = activity change below about -75%, passing the limit was not always enough; inconclusive = no clear call, values can overlap the other calls;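 note: luminescence divided by OD600 gain over 9 h not by final OD600 alone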
CHT block: inhibitors of human choline transporter CHT. 0.86% of 310,000 active. B-score at 10 µM. AID 488975, 2010. High affinity choline transporter 1 (Homo sapiens), Q9GZV3. CHT-expressing cells, membrane potential dye, choline response; hits give low values;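 active = B-score over 3 SD under the library average, and starting fluorescence ratio not unusually high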;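 note: choline stimulus applied at its EC90 after an EC20 pre-addition; B-score computed on integrated fluorescence ratio after choline addition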
ALR inh: inhibitors of human ALR sulfhydryl oxidase, primary screen, biochemical, H2O2 detection, HRP-luminol luminescence, single point; FAD-linked sulfhydryl oxidase ALR (Homo sapiens), P55789; purified ALR, DTT oxidation; inhibition, % (concentration not given with the values); 3.8% of 290,000 active;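 active = mean replicate inhibition above about 79%, with every replicate also reaching it, limit read from the data; inconclusive = only one of the two criteria met; inactive = mean below limit and not every replicate reaching it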
The depositor's hits bear a star.

COc1cc(N)ccc1NC(=O)c1cc2ccccc2o1 was read as CHT allo act inactive, PREPL inhibitor 7, AI-2 QS mod -1, CHT block inactive and ALR inh 7.
`O=C(CSc1nc2ccccc2s1)NC1CCCC1` gave CHT allo act inactive, PREPL inhibitor 5, AI-2 QS mod 11, CHT block inactive and ALR inh 99*.
`CSc1ccc(NC(=O)CSc2nc3[nH]c(=O)cc(O)c3s2)cc1` gave PREPL inhibitor 18 and ALR inh 99*.
O=S1(=O)N=C(Nc2ccc(O)cc2)c2ccccc21 was read as CHT allo act inactive, PREPL inhibitor -1, AI-2 QS mod 24, CHT block inactive and ALR inh 99*.
`COc1ccccc1CNc1ccc(N2CCCCC2)cc1` gave CHT allo act inactive, PREPL inhibitor 20, AI-2 QS mod 3, CHT block inactive and ALR inh 98*.
Screening O=C(CCCN1CCOCC1)c1ccc2c(c1)OCCO2 returned CHT allo act inactive, PREPL inhibitor -5, AI-2 QS mod 19, CHT block inactive and ALR inh -9.
`CCOC(=O)c1[nH]c2ccc(OC)cc2c1NC(=S)N1CCN(c2ccccc2)CC1` gave CHT allo act inactive, PREPL inhibitor 57*, AI-2 QS mod 8, CHT block inactive and ALR inh 24.
For Nc1ccccc1C(=O)NCC1(c2ccccc2)CCCC1 the results were CHT allo act inactive, PREPL inhibitor -8, AI-2 QS mod -2, CHT block inactive and ALR inh -6.
Screening O=C(OCC(=O)c1c[nH]c2ccccc12)c1cccc([N+](=O)[O-])c1 returned PREPL inhibitor 28 and ALR inh 21.
For O=C(N/N=C/c1ccc(O)cc1)c1csc2ccccc12 the results were CHT allo act inactive, PREPL inhibitor 6, AI-2 QS mod -12, CHT block inactive and ALR inh 98*.
For CC(=O)Nc1ccc(OCC(O)CN2CCN(c3cccc(Cl)c3)CC2)cc1 (centres undefined) the results were CHT allo act inactive, PREPL inhibitor 21, AI-2 QS mod 32, CHT block inactive and ALR inh 99*.
For CC(=O)c1ccc(OCC(O)CN2CCN(c3ccc(F)cc3)CC2)cc1 (centres undefined) the results were CHT allo act inactive, PREPL inhibitor 2, AI-2 QS mod 19, CHT block inactive and ALR inh 98*.
Screening Cc1noc(C)c1C(=O)N1CCN(c2ncccn2)CC1 returned CHT allo act inactive, PREPL inhibitor 4, AI-2 QS mod 19, CHT block inactive and ALR inh -15.
`CS/C(=N\S(=O)(=O)c1ccccc1)c1ccccc1` gave CHT allo act inactive, PREPL inhibitor 9, AI-2 QS mod 46, CHT block inactive and ALR inh 1.
`O=C(Sc1ccc(Cl)cc1)c1ccccn1` gave CHT allo act inactive, PREPL inhibitor 0, AI-2 QS mod 22, CHT block inactive and ALR inh 98*.
O=C(NCc1ccccn1)C(=O)NCC(c1ccco1)N1CCN(c2ccc(F)cc2)CC1 (centres undefined) was read as CHT allo act inactive, PREPL inhibitor -47, AI-2 QS mod 22, CHT block inactive and ALR inh 98*.
`O=C(Oc1ccc([N+](=O)[O-])cc1)C1CC(=O)N(c2ccc3c(c2)OCCO3)C1` (centres undefined) gave PREPL inhibitor 3 and ALR inh -4.
For COc1cccc(C2N(Cc3ccccc3)C(=O)C2(F)F)c1OC (centres undefined) the results were CHT allo act inactive, PREPL inhibitor 3, AI-2 QS mod 12 and CHT block inactive.
For O=C(NC(=O)c1ccccc1)Nc1ccc(Cl)cn1 the results were CHT allo act inactive, PREPL inhibitor 9, AI-2 QS mod 17, CHT block inactive and ALR inh -3.
`Cc1cc2cc3c(cc2nc1SCC(=O)Nc1nc(C)c(C)s1)OCO3` gave CHT allo act inactive, PREPL inhibitor -23, AI-2 QS mod 16, CHT block inactive and ALR inh 97*.
For CCN(CC)S(=O)(=O)c1ccc(C(=O)N2CCN=C2SCc2cccnc2)cc1 the results were CHT allo act inactive, PREPL inhibitor 13, AI-2 QS mod 6, CHT block inactive and ALR inh 99*.
For COc1nnc(-c2ccccc2)s1 the results were CHT allo act inactive, PREPL inhibitor 7, AI-2 QS mod 16, CHT block inactive and ALR inh 2.
Screening Oc1c(CN2CCCC(C(F)(F)F)C2)cc(Cl)c2ccccc12 (centres undefined) returned CHT allo act inactive, PREPL inhibitor 16, AI-2 QS mod -1, CHT block inactive and ALR inh -27.
O=C(OCC(=O)N1CCc2ccccc2C1)c1cccnc1Cl was read as CHT allo act inactive, PREPL inhibitor -10, AI-2 QS mod 22, CHT block inactive and ALR inh -4.
For COc1ccc(/C=N/Nc2nc3ccccc3o2)cc1O the results were CHT allo act inactive, PREPL inhibitor 25, AI-2 QS mod 16, CHT block inactive and ALR inh 99*.
For COc1cc(NC2c3ccccc3C(=O)N2c2cc(C)ccn2)cc(OC)c1OC (centres undefined) the results were CHT allo act inactive, PREPL inhibitor -7, AI-2 QS mod 19, CHT block inactive and ALR inh 95*.
`O=c1oc2cc(O)ccc2cc1-c1ccccc1` gave CHT allo act inactive, PREPL inhibitor 9, AI-2 QS mod 9, CHT block inactive and ALR inh 91*.
For CN1CC(=O)N(CC(=O)Nc2ccc(N(C)C)cc2)c2ccccc2C1=O the results were CHT allo act inactive, PREPL inhibitor 6, AI-2 QS mod 15, CHT block inactive and ALR inh 99*.
`O=C(CCl)NN=C(c1ccccc1)c1ccccc1` gave CHT allo act inactive, PREPL inhibitor -11, AI-2 QS mod 6, CHT block inactive and ALR inh 94*.

Compound activity deposited in PubChem by several laboratories.
